Results taken from the supplement of paper PMC12632987.
Over roughly 4,500 sequences, “median log2 fold change of GCK-ALFA target abundance (FLAG IP / Myc IP barcode read proportion)” has its median near 0.078; the lowest 2% begin near -0.6. Shown is part of a subset that was picked to be rich in the lowest values.

B1: GBRAP_52_6036 (protein)
chain: SRERMRRLAQEIVDLAKAGDLEGARALAREAVETLSEEELRLLGEELARLAREAAPEDLDAIMEVAFILADALVEGGYDEVLADDLLARVAAAAVENLQA
B2: GBRAP_52_6031 (protein)
chain: SRERMRALARELIDLVLAGRDDEARALAEELVATLSEEELRLLGEELARLTREAAPEDLDAYMRAAEIVADALEAAGYDEVLADDLLARVAAAAVENLAR
B3: GBRAP_196_5416 (protein)
chain: KYLEEIKELEKESEEEVKDIELSDWTIVVNFTPENLEEEAEKTAEIAKDLGNPEIVIVHDGTLEEMLEALKLLREKLKEKGVVSKISVDSRAREEAEEKA
B4: GBRAP_84_7000 (protein)
chain: MREEEIEKLVDYLAENSSLELLKKLYVYLLLKNDNKGATRLLSYLLEKDPEAAAEALDKATEAALEEKEEEVKKELLELAKKEGEEIYKKVKKLIELLEE
B5: GBRAP_160_4655 (protein)
chain: SAELEELLEKIREIFEEALEMMKGETHEQRVAIARVMKGDVILLLEESPSVSDETVDEVDEVMDELVETIEENPDWTDEEIEEKIDEALEEIEEILEEDF
B6: GBRAP_11_2732 (protein)
chain: KKEKLEEIRELAERLAELLQRLIEEGPEDEELRREAEEQLRKLEELVKEYGDEDLKKLVEIIREEWERAQEDPETAVEHLRNALAAARVLAGQVLLEIEE
B7: GBRAP_128_3559 (protein)
chain: SVEERVEKAKELLEKIKNSDVEEARKYAEELAKLLEEADEESLEAIVETILERLPELSVEHLDVLADVFRERIPEADPRTAEALAEIQVEALNEAEEKEE
B8: GBRAP_128_3586 (protein)
chain: SVEAVRAETRALMAAMKTADDATAKALATELAARFTTLSLEEAEAAAEVIEEELPGLSAEHLDILADALRAALPAMTPEKAELAADVLVAALNEAEEKDE
B9: GBRAP_166_4874 (protein)
chain: GLEELLEKARKEIRELLKKASEADDEERVELYIEIGEIIEELREAGAPKEAILELVREALKEAKELGLDVRLLAGIIINVTDFDEEEIDELDKIVEEVLK
B10: GBRAP_11_2667 (protein)
chain: KKEVYKKAAELAKELAKTVKKLIEEGIDNEELIKKAEELLKELKELAKKELDKASQKEVEVLEEIWKEAKEDKENSLKYWELLLAGARVLEGNFLLEYDE
B11: GBRAP_160_4272 (protein)
chain: SPEREELIEDIEEDREEILELVDKISPEEVRNFAVTSLGSHLLEAIDLGLVTDEQEDELMEIVDELEKELKEAENASKEEIKKIITEHYDKAIEILKKAK
B12: GBRAP_166_4873 (protein)
chain: HMEELLKKAEKEIEKLLKEASEADEEEQVELYIEIGEIIEELKEAGASLEDILELIERTLKEAKKLGLDVKKLAGIIINVTDFNEEEIDKIDEIVEKVLK
B13: GBRAP_14_3780 (protein)
chain: MEKIEEIIREKAEEIIELLTEIAPEKAEEITEIVEEVVERTIARIKETGNAEEAAEEGRDELLARIAELTADLPAETRARMLAVVAVEFGQAILEIEELL
B14: GBRAP_125_2986 (protein)
chain: EEEELLEDLREIFKALGLSEEDAEEAVKLAREFSLKQTLYALMAALGAEEVADAVAKLTEEQAKEVVKEASEYIKKNPNITPEEVVELLLELAKKQLAKA
B15: GBRAP_78_6666 (protein)
chain: ELEKIIDETLELLTEVIRASKSLPPEVQEAVLDEAVEAATELEEIEEEGPNLEELEEAIKHLEKLLELLEKNKSPELEPLIEKLKKQIEKLKKAKEELEK
B16: GBRAP_95_7066 (protein)
chain: EEDREIAEDLIDTAEDLVEIGLYEQAARAAKAAVEVLKEIGETGELALRAAEVLVKVAEATGDEEAAEAAKEVLERIREAGGDEERIKELEKRLEEAKKK
B17: GBRAP_184_5265 (protein)
chain: KVLERTIKAENVEELIAKMEEVRKEALATGADVIILLEVEKLTKEMIDALFAQLKALRDAGYKGKITVGIDADLTEEMIDYVIKKADEAGVNVVLAISEE
B18: GBRAP_84_6999 (protein)
chain: STDEEIIELAKEIFDRVKGEAAVKILALVLLKVTGETATRILNYALERDPQVAYDALSLAYEVVSEDKEEELEEEARRLMAEESPEVRAKFERLLELMKA
B19: GBRAP_128_3320 (protein)
chain: MDEELLAEFKELAEAAKKADLPTLAKLTAEMVALIGQADAETREEMAEIFRKALEELDAEKLDVVADTLRAEMPKLDPEAARVVADLAVDALNLAEEKEE
B20: GBRAP_11_2689 (protein)
chain: KKEKLEEGAKLAEKGAELVERLLREGVDNEELLAELEKTLEELLKLAKKHASPASQKLTEDIKETWKRLLADPENAEEYARELLAGLRVLAGQYLLEIEE
B21: GBRAP_137_3670 (protein)
chain: MIRVEVELENGLAFARITVEGSPEELERAAEIAEDIAGEIPDLAVSVKLTEEGRLEIDVFGTPESVEAFLRRLAERLDRTVEVTTRDEETGEVRRRVIRP
B22: GBRAP_184_5066 (protein)
chain: SVAEETLEVRDLAEARAKLAALRAAVADHRGDLVVHLVLPEFDREIVALVLEGLAEIRAAGYARRVTVGLDADLTEEEADFAIELADAAGVNLTLALPEE
B23: GBRAP_95_7084 (protein)
chain: EEELEEAEALMATAVDLYDAGLEEQAARAIRDALDELEELGYKVADKELLERLLRHFVALALRHFDAEEVERALALAEASGAPAEIIAALRAALAALRAA
B24: GBRAP_79_6747 (protein)
chain: GVEEARRALVEALRVVLPDLTEEEAAEAVASDEALRAALLRAGISEEMAAELLEAIDAIPELAAERFRRTVERMEGLEPEDRRDVLEATIAAVIYEAEQR
B25: GBRAP_160_4279 (protein)
chain: SEKLLELAEELEEDREEILSLVDEISAEEVRTLAVTDLGSILLEAIDLELLSDEEEDELAKIIDDLDAELAAAADASPAERRAIITRHYDKAIELLRKAA
B26: GBRAP_52_6358 (protein)
chain: ALEEALALLREALAAVAAGDEEEARAILEELVATYSEETILAAFERLAEEVADKDVATAEALLETALLLADVMDEAGRDPAVADDIEAIAARTYMAVKAK
B27: GBRAP_48_5840 (protein)
chain: EEEKREKAIEEILKIIKETAELLEEAKEEGLSEAAFEAILIDAAEEIKEVLEKYLGLGEEFEKLPLEEQLAIVEELVKTYKEEGEEATRKKIKEFIEKLE
B28: GBRAP_186_5371 (protein)
chain: EEEAEKEIEEFIDEAAKKGYVISGVLEVKEFTEEAKKKIFDELEALAEFSAEFGYKGALIIKSTVSEEEFEELKKFVEEKRDELSKETGAEVEVKIVHVK
B29: GBRAP_78_6619 (protein)
chain: ETKEKIIELLDRARDRMREIARREPEVRDLANEAAVLVGTAILMVDTGEESKEEIIEELEEALKVAKELLERLEGRDEESVKLAKEAIEDLKKAIELVKK

target: GABARAP, O95166; test: median log2 fold change of GCK-ALFA target abundance (FLAG IP / Myc IP barcode read proportion) (log2 ratio); each designed protein is fused to an ALFA-tag nanobody in HEK293 cells to bring the named protein to FLAG-tagged glucokinase (GCK); Myc marks an untargeted standard; higher = target protein stabilised (more abundant); settings: target protein: 3xFLAG-MCP-GCK-ALFA reporter; HEK293 landing pad (RPLP)
Sequence (O95166 whole entry, the tested form may be a part): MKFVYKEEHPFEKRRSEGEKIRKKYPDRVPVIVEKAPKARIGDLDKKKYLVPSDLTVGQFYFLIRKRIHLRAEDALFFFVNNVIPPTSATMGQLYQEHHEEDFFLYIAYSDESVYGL
In short: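 An ALFA-nanobody-fused binder library was recombined into HEK293 landing-pad cells and induced with 2 μg mL^−1 doxycycline. Cells were transfected with a plasmid expressing a FLAG-tagged target and a Myc-tagged standard. After 48 h, lysates underwent anti-FLAG and anti-Myc immunoprecipitation, and circular RNA barcodes were reverse transcribed, amplified and sequenced. Target abundance is the per-binder median log2 ratio of FLAG to Myc barcode read proportions. Barcodes needed ≥10^−7 proportion in both replicates, binders ≥3 barcodes per replicate, and a 10^−6 pseudocount was added; the two replicates were pooled.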

Row | Binder | median log2 fold change
1 | B1 | -0.791
2 | B2 | -0.202
3 | B3 | 0.451
4 | B4 | 0.0601
5 | B5 | -0.612
6 | B6 | 0.303
7 | B7 | 0.095
8 | B8 | 0.296
9 | B9 | 0.0131
10 | B10 | -0.102
11 | B11 | 0.239
12 | B12 | -0.298
13 | B13 | -0.0168
14 | B14 | -0.643
15 | B15 | 0.274
16 | B16 | 0.142
17 | B17 | -0.0191
18 | B18 | -0.601
19 | B19 | 0.0824
20 | B20 | 0.195
21 | B21 | 0.0906
22 | B22 | 0.0273
23 | B23 | -0.692
24 | B24 | 0.209
25 | B25 | -0.493
26 | B26 | -0.632
27 | B27 | -0.364
28 | B28 | 0.163
29 | B29 | 0.338
